From PubChem BioAssay (NCATS)
Inconclusive results are not listed. Activity calls are given as the source filed them. The call rests on the fitted dose curve; in most records, active means well fitted curve in the direction sought with a large enough effect; inconclusive means small, poorly fitted or top-dose-only effect, or another doubt; inactive means no such curve, though single readings can be large; an effect the other way counts as inactive or inconclusive.

Assays:
[1] = tested on: Nanoluciferase (engineered Oplophorus gracilirostris luciferase); test: Primary Nanoluciferase (NLuc) qHTS assay for identification of artifact compounds. (AID 1845222);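 further: NLuc secreted into diluted conditioned medium of S16 cells; series mostly up to about 54 µM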
Method in brief: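 NLuc from S16 cell medium (1:55) plus test compounds, 15 min, room temperature. Luminescence after Nano-Glo (1:100) addition, 5 min.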

[2] = Primary redox qHTS assay for identification of artifact compounds. (AID 1845223)
Method in brief: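 Amplex Red (25 uM) and HRP (250 mU/mL) in HBSS, with compounds for 15 min, then 250 uM DTT for 30 min, room temperature, dark. Fluorescence 525/598 nm read; normalized to DMSO and 10 uM DA3003; Hill fit.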

[3] = Quantitative High-Throughput drug screen in 47 multiple myeloma cell lines against the NCATS MIPE library collection: FR4_PLB cell viability assay (AID 1918924; further: nearly all actives have a fitted effect of over 35% in size; further: potency means the concentration at half of the fitted maximal effect)
Method in brief: (§1)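 Primary qHTS used for cherry-picking: cells at 500/well, library compounds for 48 h (37C, 5% CO2), luminescent ATP assay.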

[4] = Quantitative High-Throughput drug screen in 47 multiple myeloma cell lines against the NCATS MIPE library collection: Delta47_JCRB cell viability assay (AID 1918925; further: nearly all actives have a fitted effect of over 45% in size; further: potency means the concentration at half of the fitted maximal effect)
Method in brief: (§2)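 Relative luminescence from CellTiter-Glo served as the viability signal, referenced to DMSO-treated (100%) and cell-free medium (0%) controls. Treatment lasted 48 hours at 37C with 500 cells per well.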

[5] = Quantitative High-Throughput drug screen in 47 multiple myeloma cell lines against the NCATS MIPE library collection: AMO1_DSMZ cell viability assay (AID 1918927; further: nearly all actives have a fitted effect of over 30% in size; further: potency means the concentration at half of the fitted maximal effect)
Method in brief: as §2

[6] = Quantitative High-Throughput drug screen in 47 multiple myeloma cell lines against the NCATS MIPE library collection: ARD_JJKsccE7 cell viability assay (AID 1918929; further: potency means the concentration at half of the fitted maximal effect)
Method in brief: as §2

[7] = Quantitative High-Throughput drug screen in 47 multiple myeloma cell lines against the NCATS MIPE library collection: EJM_DSMZ cell viability assay (AID 1918926; further: nearly all actives have a fitted effect of over 30% in size; further: potency means the concentration at half of the fitted maximal effect)
Method in brief: as §2

[8] = Quantitative High-Throughput drug screen in 47 multiple myeloma cell lines against the NCATS MIPE library collection: Karpas620_DSMZ cell viability assay (AID 1918959); further: nearly all actives have a fitted effect of over 30% in size; further: potency means the concentration at half of the fitted maximal effect
Method in brief: as §1

[9] = Quantitative High-Throughput drug screen in 47 multiple myeloma cell lines against the NCATS MIPE library collection: ARP1_JJKsccF8 cell viability assay (AID 1918928; further: nearly all actives have a fitted effect of over 40% in size; further: potency means the concentration at half of the fitted maximal effect)
Method in brief: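 Luminescence from CellTiter-Glo, taken after 5 min at room temperature, reports cellular ATP as viability. Cells (500 per well) had been treated 48 h at 37 °C with MIPE 4.0 compounds, scaled between DMSO and medium-only controls.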

Measured: Potency

C[C@@]1(C(=O)Nc2ccc(F)nc2)CCCN1c1nc(Nc2cc(C3CC3)[nH]n2)c2cccn2n1
inactive: [1] | [2]
active: [3] 0.166 µM | [4] 0.0166 µM | [5] 0.0935 µM | [6] 0.001 µM

CC[C@H](CC#N)OC(=O)N[C@@H](C)c1cccc(NC(=O)Nc2ccc(-c3cnco3)c(OC)c2)c1
inactive: [1] | [2]
active: [3] 1.48 µM | [7] 11.8 µM | [5] 0.418 µM | [6] 14.8 µM | [8] 18.7 µM

O=c1[nH]nc(OCCCc2ccc(Cl)cc2)c(NCc2cccnc2)c1Br
inactive: [1] | [2]
active: [3] 16.6 µM | [4] 4.18 µM | [7] 18.7 µM | [5] 7.43 µM | [9] 18.7 µM | [8] 10.5 µM

Cc1ccccc1C(=O)c1ccc(Nc2ccc(Br)cc2N)cc1Cl
inactive: [1] | [2]
active: [3] 6.62 µM | [7] 14.8 µM | [5] 0.833 µM | [8] 4.69 µM

c1ccc(CNc2nc(N3CCOc4ccccc43)nc3c2CCCC3)cc1
inactive: [1] | [2] | [3] | [7] | [8]
active: [5] 16.6 µM | [6] 20.9 µM

COC(=O)N1CCN(Cc2cccc(NC(=O)Nc3ccc(C)nc3)c2F)CC1
inactive: [1] | [2] | [9] | [6] | [8]

COc1ccc(-c2nc3ccc(C4=NNC(=O)CC4C)cc3[nH]2)cc1 (stereo unspecified)
inactive: [1] | [2] | [5] | [9] | [6] | [8]

Cc1nc2c([nH]1)CCN(C(=O)c1ccc(NC(=O)c3ccccc3-c3ccccc3)cc1)c1ccccc1-2
active: [5] 18.7 µM
inactive: [1] | [2] | [7] | [6]

CN(C)c1nc(Cc2ccc(NC(=O)c3ccc(C(F)(F)F)cc3)cc2)nc(N(C)C)c1CC(=O)O
inactive: [1] | [4] | [5] | [9] | [6] | [8]

CCOC(=O)[C@H](CCc1ccccc1)N[C@@H](C)C(=O)N1CCCC1C(=O)O (stereo partly specified)
inactive: [3] | [4] | [7] | [5] | [9] | [6] | [8]

CC(C)CNc1ccnc(NCc2csc(-c3ccccc3)n2)n1
active: [4] 2.35 µM | [5] 10.5 µM | [6] 5.9 µM | [8] 5.26 µM
inactive: [1] | [2]

NS(=O)(=O)c1ccc(Nc2nc(OCC3CCCCC3)c3[nH]cnc3n2)cc1
inactive: [1] | [2]
active: [4] 16.6 µM | [7] 23.5 µM | [5] 18.7 µM | [6] 16.6 µM

COc1nccc(-c2c(-c3ccc(F)cc3)ncn2C2CCNCC2)n1
inactive: [1] | [2] | [7] | [5] | [8]

CN1CCN(c2cccc(Nc3nc4c(-c5ccc(S(C)(=O)=O)cc5)cccn4n3)c2)CC1
inactive: [1]
active: [5] 4.18 µM | [6] 1.32 µM | [8] 0.833 µM

C[C@H](c1ccc(F)cc1CCCC(=O)O)N(c1cc(F)ccc1F)S(=O)(=O)c1ccc(Cl)cc1
active: [4] 20.9 µM | [9] 0.935 µM
inactive: [1] | [2] | [5] | [6] | [8]

N#Cc1ccc(Oc2ccc3c(c2)COB3O)cc1
inactive: [2] | [7]
active: [5] 20.9 µM

CS(=O)(=O)c1ccc(C2=C(c3ccccc3)C(=O)OC2)cc1
inactive: [2] | [3] | [7] | [5] | [9] | [6] | [8]

C[C@@H](N)c1ccc(C(=O)Nc2ccnc3[nH]ccc23)cc1
active: [4] 26.4 µM | [7] 23.5 µM | [5] 23.5 µM | [6] 26.4 µM
inactive: [1] | [2]

CN(C)CCOc1cc(-c2cn[nH]c2)ccc1NC(=O)C1COc2ccccc2O1 (stereo unspecified)
inactive: [1] | [6] | [8]

CNC(=O)c1ccc2c(C(=Nc3cccc(CN(C)C)c3)c3ccccc3)c(O)[nH]c2c1
inactive: [1] | [2] | [9]
active: [4] 23.5 µM

N#CC(c1ccnc(NCCc2cccnc2)n1)c1nc2ccccc2s1 (stereo unspecified)
active: [3] 20.9 µM | [4] 11.8 µM | [7] 18.7 µM | [5] 6.62 µM | [9] 18.7 µM | [6] 6.62 µM | [8] 9.35 µM

Nc1[nH]nc2nnc(-c3c(-c4ccccc4)nn4ccccc34)cc12
active: [4] 4.69 µM | [5] 1.66 µM | [6] 2.96 µM | [8] 16.6 µM
inactive: [1] | [2]

CN(C)CCCNC(=O)c1ccc(-c2cc(O)c3ncccc3c2)cc1
active: [3] 20.9 µM | [8] 20.9 µM
inactive: [1]

Cc1nc(C(=O)NCC(=O)O)c(O)c2ccc(Oc3ccccc3)cc12
inactive: [1] | [2] | [4] | [7] | [9] | [8]
